Data published in PubChem BioAssay AID778 (Sanford-Burnham Center for Chemical Genomics, 2007).
About 20,000 (21%) of roughly 96,000 compounds were called active.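 Rule for the calls: active = CYP2C19 inhibition above a set limit at 5 µM in the primary screen (cut at about 50% in these data); inactive = the rest.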 Only a sample is shown.

These compounds were tested against Cytochrome P450 2C19 (Homo sapiens) (UniProt P33261) (assay: blockers of cytochrome P450 2C19 activity – biochemical, luminescence, ADME assay, primary screen (AID 778;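 note: plate controls were negative control wells for no effect and 2.5 mM tranylcypromine positive control for full effect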)). Conditions: CYP2C19 Supersomes, luciferin-H EGE luminescence, 30 min; at 5 µM; stronger effect = higher value.
Chain of Cytochrome P450 2C19 (Homo sapiens) (P33261 whole entry, looked up): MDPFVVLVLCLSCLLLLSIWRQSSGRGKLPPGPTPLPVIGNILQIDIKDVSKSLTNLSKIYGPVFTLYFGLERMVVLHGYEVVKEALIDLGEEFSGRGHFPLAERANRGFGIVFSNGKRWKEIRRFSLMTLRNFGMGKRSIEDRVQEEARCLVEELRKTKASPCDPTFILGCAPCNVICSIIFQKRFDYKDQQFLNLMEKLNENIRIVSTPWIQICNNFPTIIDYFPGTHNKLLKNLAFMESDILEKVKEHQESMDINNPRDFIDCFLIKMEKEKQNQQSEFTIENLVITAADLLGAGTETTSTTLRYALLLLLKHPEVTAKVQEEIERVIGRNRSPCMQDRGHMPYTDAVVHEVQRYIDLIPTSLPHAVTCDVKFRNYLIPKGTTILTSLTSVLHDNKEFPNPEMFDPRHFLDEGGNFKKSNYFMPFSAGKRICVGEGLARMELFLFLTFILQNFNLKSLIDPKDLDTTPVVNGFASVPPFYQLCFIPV

inhibition, inactive:
CCOC(=O)Cc1csc(NC(NC(=O)OCC)(C(F)(F)F)C(F)(F)F)n1 13.5%, CN(C(=O)C1CCOC1)c1nnc(-c2cccnc2)s1 (stereo not drawn) 5.3%, O=C(Cc1c(O)c2ccccc2[nH]c1=O)NCc1ccccc1 4.1%, Cc1cccn2c(=O)c(/C=C3\SC(=S)N(CC(C)C)C3=O)c(NCCCOC(C)C)nc12 14.7%, Cc1cc(C(=O)COC(=O)CCCN2C(=O)c3ccccc3C2=O)c(C)n1C -0.8%, COc1ccc(CCNC(=O)CSc2nc(C)nc3c2oc2ccccc23)cc1OC -3.9%, COc1cc(/C=N/O)cc(Br)c1OCc1cccc(Cl)c1 4.4%, Nc1c(-c2ccc(F)cc2)cnn1C1CCS(=O)(=O)C1 (stereo not drawn) -15.6%, CC(Oc1ccc(Cl)cc1)C(=O)OCC(=O)Nc1ncc(Cl)cc1Cl (stereo not drawn) 24.2%, O=C(c1cnn2ccccc12)N1CCc2ccccc21 25.2%, CS(=O)(=O)N1CCN(c2cccc(Cl)n2)CC1 46.3%, Cc1cc(NC(=O)COC(=O)c2ccc(F)c(S(=O)(=O)N3CCOCC3)c2)no1 8.2%, COC(=O)c1ccccc1NC(=O)c1cncc(Br)c1 30.8%, CC1(C)Cc2ccccc2-c2nnc(-c3cccc(O)c3)n21 -16.2%, CCOc1ccc(CNC(=O)C2CCC(=O)N2C2CCCC2)cc1OC (stereo not drawn) -0.1%, O=C(CCCn1c(=O)oc2ccccc21)Nc1cccnc1 24.5%, Cc1ccoc1C(=O)Nc1cccc(Oc2ccccc2)c1 5.3%, CSc1ccc(Cl)c(C(=O)OCC(=O)N2CC(C)OC(C)C2)c1 (stereo not drawn) 12.4%, CCCCCCCC(=O)NC(Nc1ccccc1OC)C(Cl)(Cl)Cl (stereo not drawn) 3.6%, CCCCC(=O)N/N=C(\C)CC(=O)Nc1cc(Cl)ccc1OC 6.1%, COC(=O)c1ccc2c(c1)S(=O)(=O)NC(=NCCCN1CCOCC1)S2 6.8%, CC(=O)c1cc2c(cc1N)OCO2 5.3%, CCC1CCCCN1CCCNC(=O)C1CCC(Cn2c(=O)[nH]c3ccccc3c2=O)CC1 (stereo not drawn) 6%, CCc1c(C)[nH]c(=S)c(C#N)c1C -1.3%, CCOC(=O)c1c(NC(=S)NC(=O)c2ccco2)sc2c1CCCC2 -3.4%, CCOC(=O)CCCNC(=O)CN1C(=O)NC(CCc2ccccc2)C1=O (stereo not drawn) -2.6%, CSC1=N/C(=C\C=C\c2cccs2)C(=O)S1 -11%, O=C(Nc1ccccc1)c1ccc2nsnc2c1 18.4%, CC1CCCCC1NC(=O)CCS(=O)(=O)c1cccc2nonc12 (stereo not drawn) 27.7%, Cc1ccc(NC(=O)CS(=O)CC(=O)N(c2ccccc2)C(C)C(=O)NC2CCCC2)cc1 (stereo not drawn) 9.7%, COc1ccc(CCN(C)CCN2C(=O)c3ccccc3C2=O)cc1OC 2.8%, O=C(c1ccccc1)c1cc(-c2ccccn2)c(N2CCOCC2)s1 14.1%, N#CCSc1nc2c(c(=O)n1Cc1ccccc1)C1(CCCC1)Cc1ccccc1-2 -19%, CSc1ccc(NC(=O)N2CC(C)OC(C)C2)cc1 (stereo not drawn) 14.4%, O=C(NCCCN1CCOCC1)c1cnn2c(-c3ccccc3)cc(-c3ccccc3)nc12 -3.7%, Cc1cc(C)n2nc(C(=O)Oc3ccc4c(c3)OCO4)nc2n1 -10.7%, CN(C)S(=O)(=O)c1ccc(NC(=O)COC(=O)c2n[nH]c3ccccc23)cc1 -17.2%, O=C(CNC(=O)Cc1ccccc1)NCC(=O)OCC(=O)c1ccccc1Cl 1.6%, O=C1CCC(C(=O)Nc2ccc(OC(F)F)cc2)N1 (stereo not drawn) 0%, Cn1c(SCc2c(F)cccc2Cl)nnc1-c1cnccn1 25.9%, Cc1cccc(N(CC(=O)N=Nc2c(O)[nH]c3ccccc23)S(C)(=O)=O)c1C 33.6%, COCc1cc(C)nc2sc3c(=O)n(-c4cccc5ccccc45)nnc3c12 24.5%, Cc1nc2ccc(NC(=O)N3CCC(c4ccccc4)C3)cc2nc1C (stereo not drawn) 28.5%, O=C(OCc1cc2ccccc2[nH]c1=O)c1cccnc1 25.1%, COc1nc(N=C(N)N)nc2c(C)cccc12 -8.7%, Cc1cccc2cc(C#N)c(N3CCCC3)nc12 1.4%, Cc1c2cnn(-c3ccccc3)c(=O)c2c(C)n1CCCC(=O)N1CCN(C)CC1 -16%, CCc1ccc2c(c1)cc(CN(C(=S)Nc1ccccc1Cl)C1CC1)c1nnnn12 -11.2%, Cc1noc(NS(=O)(=O)c2ccc(N/C=C/C(=O)c3ccccc3)cc2)c1C -5.7%, Cc1cc(C)c([N+](=O)[O-])cc1-c1ccc(/C=N/NC(=O)c2nonc2N)o1 3.8%, CC(C)OC(=O)C(C#N)c1nc2ccccc2nc1N1CCN(Cc2ccccc2)CC1 (stereo not drawn) 30.6%, CC(C)(C)n1nnc(CCc2nnn(C(C)(C)C)n2)n1 34.7%, CCOc1cc(CN2CCN(C(=O)CC(C)C)CC2)ccc1OC -10.6%, Cc1cccc(S(=O)(=O)CC(=O)Nc2nc(-c3ccccc3)cs2)c1 35.4%, Cc1ccc(-n2ncc3c(Nc4cccc(C(=O)O)c4)ncnc32)cc1 -20%, Cc1cc(-n2nc(C)cc2C)n2nc(C)c(-c3ccccc3)c2n1 21.4%, Cc1cc(C)nc(N2CCN(c3ncnc4c3oc3ccccc34)CC2)n1 -16.1%, Cn1c(=NC(=O)c2ccco2)sc2cccc(F)c21 21.9%, CCCNC(=O)c1ccc(Cl)c(Cl)c1 -2.2%, COc1cccc(-c2nnc(N(C)C(=O)c3ccno3)s2)c1 11.1%, O=C1CCCC2=C1C(c1ccccc1)n1c(s/c(=C/c3cccc(F)c3)c1=O)=N2 (stereo not drawn) 34.6%, Cc1ccc(S(=O)(=O)NCC(=O)N(CC(=O)NC(C)(C)C)Cc2cccs2)cc1 -10.5%, CCOC(=O)N1CCN(C(=O)c2n[nH]c(=O)c3ccccc23)CC1 -2.6%, COC(=O)c1ccc(Cc2ccccc2)o1 -1.3%, CC(C)(C)OC(=O)c1c(N)n(CCCN2CCCC2=O)c2nc3ccccc3nc12 -3.9%, O=S(=O)(NCc1cccnc1)c1ccc(Cl)nc1 13.3%, Cc1ccc(Nc2nc(CSc3nnnn3-c3ccccc3)cc(=O)[nH]2)cc1 16.7%, CCC1=[N+]([O-])C(C)(/C(C)=N\O)N(O)C1(C)C (stereo not drawn) 23.5%, O=C1CCCN1CCCNc1ncnc2c1[nH]c1ccccc12 39%, Cc1cc(C)c2nc(NC(=O)C3CCCO3)sc2c1 (stereo not drawn) 14.4%, CCCCCCc1cc2cc(-c3nnc(-c4ccccc4)o3)c(=O)oc2cc1O 27.4%, Cc1ccc(S(=O)(=O)n2cnc3ccccc32)c(C)c1 4.5%, CC(c1nnc(SCC(=O)Nc2sccc2C#N)n1-c1ccc(Cl)cc1)N(C)C (stereo not drawn) 31.1%, Cn1c(Cc2cccc3ccccc23)nnc1SCC(=O)N1CCN(c2cccc(Cl)c2)CC1 12%, CSc1cc(C)n(-c2ccccc2C)c(=S)c1C(C)=O -14.7%, Cc1ccc(CN2C(=O)CCC2C(=O)NCCCN2CCCCC2C)cc1 (stereo not drawn) 8.1%

inhibition, active:
CC1CCCN(c2ccc(C(=O)NCCc3ccccc3)cn2)C1 (stereo not drawn) 60.7%, Cc1cc(C(=O)OCC(=O)NCc2ccco2)c(C)n1-c1ccccc1 71.8%, COc1ccc(O)c(C(=O)c2cnc3onc(C(C)C)c3c2)c1 100%, Cc1cccc(C(=O)N2CCCN(C(=O)c3cccc(C)c3)CC2)c1 90.5%, CC(C)C[C@@H](N)c1nnc(SCC(=O)c2ccc(Cl)cc2)o1 90.5%, CCCC(=O)Nc1ccc(C(=O)NCCCn2ccnc2)cc1 52.2%, CCOc1ccc(OCC)c(-c2c(=O)n(OCc3ccc(Cl)cc3)c3ccccc3[n+]2[O-])c1 76.2%, O=C(COc1cccc(-n2cnnn2)c1)NCCC1=CCCCC1 89.3%, CC1=NN(C(=O)Cc2ccc(C)cc2)C(O)(c2cccnc2)C1 (stereo not drawn) 62.6%, Cc1ccccc1-n1nnc2c(=O)oc3ccccc3c21 66.5%, CCCCOC(=O)Cn1c(=O)n(CC(=O)OCCCC)c2cc(C)ccc21 55.8%, CSc1cccc(NC(=O)C2CCCN2S(=O)(=O)c2ccc3c(c2)CCC(=O)N3)c1 (stereo not drawn) 56.8%, CCn1c2ccccc2c2cc(NC(=O)C/C(C)=N/NC(=O)c3ccccc3N)ccc21 54.7%, O=C(NCc1cccnc1)c1ccc(CS(=O)(=O)c2ccc(Br)cc2)o1 100%, CCOC(=O)c1nnn(CC(=O)Nc2cccc(F)c2)c1C(=O)OCC 95.7%, CCOC(=O)C1=C(CN2CCc3ccccc32)NC(=O)NC1c1cccc([N+](=O)[O-])c1 (stereo not drawn) 63.5%, CCCCOC(=O)c1ccc(N2C(=O)CC(N3CCN(C/C=C/c4ccccc4)CC3)C2=O)cc1 (stereo not drawn) 86.2%, Cc1ccc(C(=O)/C=C/c2c(C)nn(-c3ccccc3)c2Cl)cc1 76.2%, CN(CCc1ccccn1)S(=O)(=O)c1ccc2c3c(cccc13)C(=O)N2 93.6%, CCOc1ccc(N(CC(=O)OC)S(=O)(=O)c2c(C)noc2C)cc1 50.6%, CCOC(=O)c1nnn(-c2nonc2-n2cccc2)c1CN1CCC(C(=O)OCC)CC1 98%, COc1ccc(Br)cc1CN1CCN(C(=O)c2cccc(OC)c2OC)CC1 74%
